Screening results: PubChem, several laboratories
ABHD5-PLIN5 inh – ABHD5-PLIN5 interaction inhibitors, primary screen, cell lysate, split luciferase complementation, luminescence; inhibition, % at 4 µM; Split G. princeps luciferase complementation, 4 h; Perilipin-5 (Homo sapiens) + 1-acylglycerol-3-phosphate O-acyltransferase ABHD5 (Homo …; hit rate 0.78% among 360,000;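 active means inhibition above the mean inhibition across every tested compound plus 3 SD, cut at about 22% in these data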;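 further: 0% = DMSO only wells and the 100% control is not disclosed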
Target sequence (Q00G26 whole entry, looked up): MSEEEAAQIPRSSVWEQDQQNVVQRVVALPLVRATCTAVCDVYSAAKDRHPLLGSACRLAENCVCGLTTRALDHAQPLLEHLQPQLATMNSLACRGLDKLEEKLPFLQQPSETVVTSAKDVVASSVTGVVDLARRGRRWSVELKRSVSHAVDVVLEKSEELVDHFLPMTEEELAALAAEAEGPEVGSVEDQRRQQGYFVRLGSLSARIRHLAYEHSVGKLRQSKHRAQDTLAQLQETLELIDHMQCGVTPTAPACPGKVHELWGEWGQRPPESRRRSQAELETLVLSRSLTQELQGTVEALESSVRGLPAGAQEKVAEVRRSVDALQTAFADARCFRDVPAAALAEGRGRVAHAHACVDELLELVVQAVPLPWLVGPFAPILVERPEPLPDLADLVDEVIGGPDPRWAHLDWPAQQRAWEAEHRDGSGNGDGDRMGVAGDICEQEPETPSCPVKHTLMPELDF
Target sequence (Q8WTS1 whole entry, looked up): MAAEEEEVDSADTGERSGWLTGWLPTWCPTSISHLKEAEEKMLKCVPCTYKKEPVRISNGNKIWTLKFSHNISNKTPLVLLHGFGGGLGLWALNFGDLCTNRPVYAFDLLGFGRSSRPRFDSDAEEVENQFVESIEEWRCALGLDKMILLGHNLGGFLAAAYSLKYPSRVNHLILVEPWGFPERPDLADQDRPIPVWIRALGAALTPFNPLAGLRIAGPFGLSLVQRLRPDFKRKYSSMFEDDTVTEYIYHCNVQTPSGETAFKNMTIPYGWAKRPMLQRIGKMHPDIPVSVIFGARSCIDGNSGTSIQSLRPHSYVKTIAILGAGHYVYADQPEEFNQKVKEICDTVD
CF NFkB inh – inhibitors of PAF-induced NF-kB signaling, primary screen, cell-based, GFP fluorescence, uHTS | inhibition, % at 5 µM | AID 588850, 2011 | hit rate 0.86% among 360,000 | KKLEB NF-kB-GFP reporter, GFP fluorescence overnight;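 active means at least 50% inhibition at 5 µM, scaled per plate between neutral and stimulator controls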;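 further: PAF is a Pseudomonas aeruginosa culture filtrate used as stimulus; plate controls were PAF-stimulated DMSO wells for no effect and unstimulated DMSO wells for full effect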
KKLEB cytotox – cytotoxicity in KKLEB CF airway cells, primary screen, cytotoxicity control for CF NF-kB inhibitor project, cell-based, uHTS, fluorescence assay plates; activity change (cytotoxicity), % at 5 µM; hit rate 0.36% among 360,000; KKLEB CF airway cells viability, ATPlite luminescence, overnight; stronger effect = lower value; cells stimulated with P. aeruginosa culture filtrate;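 active means corrected activity change at or below -50% at 5 µM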
Peg3 prom inh-1 – Peg3 promoter-driven luciferase inhibitors, primary screen, cell-based, HeLa, luciferase luminescence. AID 588405, 2011. HeLa PEG-Prom luciferase reporter, overnight. hit rate 1.7% among 360,000. inhibition, % at 20 µM;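 active means inhibition of at least 50% at 20 µM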
TRPM1 prom inh – inhibitors of MITF-dependent TRPM1 promoter reporter, primary screen, cell-based, SK-MEL-5, single point, luciferase. SK-MEL-5 TRPM1 promoter luciferase, 24 h. inhibition, % at 12.5 µM. hit rate 0.83% among 330,000. AID 488899, 2010;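 active means mean inhibition across replicates of 60% or more, whatever share of single replicates reaches that level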
HIF-2a block – HIF-2a reporter inhibitors, primary screen, luminescence, 786-0 RCC cells; AID 624352, 2012; 786-0 RCC cells HIF-2a reporter, luciferase luminescence, overnight; hit rate 0.72% among 360,000; inhibition, % at 18.8 µM;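 active means inhibition of the luminescence signal of 40% or more relative to plate controls, in a single-dose primary screen at 18.75 µM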
Peg3 prom inh-2 – Peg3 promoter reporter inhibitors, retest, confirmation, cell-based, HeLa, luciferase reporter, single concentration. inhibition, % at 20 µM. hit rate 84% among 1,300. AID 602417, 2012. shares compounds with Peg3 prom inh-1. HeLa PEG-Prom luciferase reporter, luminescence, overnight;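 active means at 20 µM dose, 40% or more inhibition averaged across four replicates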
The depositor's hits bear a star; nt = no result shown. Rows were chosen to be rich in hits. Some 3.1% of all compounds tested hit in one or more screens of this group.

SMILES	ABHD5-PLIN5 inh	CF NFkB inh	KKLEB cytotox	Peg3 prom inh-1	TRPM1 prom inh	HIF-2a block	Peg3 prom inh-2
CN(C)c1ccc(N=Nc2ccc(C(=O)O)cc2)cc1	-7.2	2.9	2.0	64.8*	66.2*	53.8*	35.0
CCOC(=O)C1=C(C)NC(C)=C(C(=O)OCC)C1c1cccc([N+](=O)[O-])c1	-7.2	12.6	-3.4	15.4	nt	8.0	nt
NC(=O)C1CCN(c2ccc3c(c2)S(=O)(=O)c2ccccc2C3=O)CC1	-5.2	8.7	-9.2	-72.7	-28.2	-116.0	nt
CN=c1sc2c(n1C)C(=O)c1ccccc1C2=O	-9.8	82.5*	-67.2*	88.2*	92.7*	-98.5	91.2*
CCCCCCN1C=C/C(=C\C=C(C#N)C#N)c2ccccc21	6.4	20.5	-27.0	56.0*	36.5	34.1	44.9*
Cc1cccc(/C=C2/Sc3ccc(C(=O)NCCN4CCCC4)cc3NC2=O)c1	1.8	14.0	-18.9	93.8*	88.6*	5.1	100.1*
Cc1ccc(-c2nc(-c3ccccn3)no2)cc1Cl	3.7	-6.0	-67.0*	92.9*	82.6*	76.6*	71.9*
CCCCCCN1C[C@H](O)[C@@H](n2cc(-c3ccc(F)cc3)nn2)C[C@@H]1c1ccc(Cl)cc1	-6.7	12.3	-1.8	32.2	nt	11.1	nt
CCOC(=O)N1CCN(S(=O)(=O)c2ccc(C(=O)Nc3nc4c(s3)CC(C)CC4)cc2)CC1 (stereo not given)	4.0	38.4	-61.9*	34.2	12.3	1.1	nt
COc1ccc(CCNC(=O)c2ccc3c(c2)OCCO3)cc1	-4.7	7.4	5.1	-171.5	-51.0	-198.7	nt
Clc1ccc(-n2nnc(-c3nccs3)n2)cc1Cl	-5.1	-29.8	-2.1	-200.7	-44.2	-202.8	nt
Cc1ccc(N(CC(O)Cn2c3ccccc3c3ccccc32)S(C)(=O)=O)cc1 (stereo not given)	1.5	14.9	-9.5	12.0	11.7	-26.1	nt
O=c1[nH]c(=S)[nH]c2c1C(c1ccc(F)cc1)OC(CCC(F)(F)F)C2 (stereo not given)	-4.3	7.3	-26.0	7.2	nt	3.8	nt
Cc1ccc2[nH]c3c(c2c1)CCCC3NC(=O)CCl (stereo not given)	5.8	62.2*	-64.6*	82.4*	54.8	12.2	88.8*
Cc1cc(C)c2sc(N(CCCN(C)C)C(=O)c3ccc(S(=O)(=O)N(C)C4CCCCC4)cc3)nc2c1	17.8	42.2	-14.4	106.6*	90.1*	-9.2	98.3*
O=C1CN(C(=O)c2ccc(F)cc2)c2ccccc2N1	1.0	8.9	-14.7	-25.6	10.5	-2.3	nt
COC1=C(Br)C(=O)c2ncccc2C1=O	-28.4	-0.8	9.4	100.5*	65.0*	72.0*	99.2*
CCCNC(=O)C1(C)CCN(CCC(=O)c2ccc(Br)cc2)C1 (stereo not given)	3.9	-3.0	-4.9	4.5	nt	13.8	nt
c1ccc(-c2nc(-c3ccccn3)no2)cc1	0.7	-3.5	-17.0	75.9*	53.5	32.8	46.4*
Cc1cc(C)c(S(=O)(=O)ON2C(=O)c3ccccc3C2=O)cc1C	7.3	-1.5	2.5	69.9*	30.8	38.9	40.8*
CCC(C)Sc1ccc(-c2nc3ccccn3c2NCc2ccccc2)cc1OC (stereo not given)	5.3	18.0	-6.1	93.1*	5.8	-292.0	97.1*
COc1cccc(NC(=O)Nc2cccc(C(=O)O)c2)c1	1.7	6.3	3.9	67.3*	81.4*	80.5*	55.0*
CCOC(=O)N1CCN(S(=O)(=O)c2ccc(C(=O)NNc3nc4c(C)cc(C)cc4s3)cc2)CC1	-4.6	-12.0	-7.1	56.0*	nt	8.1	92.4*
CC(=O)NC(c1ccccc1)c1cc([N+](=O)[O-])c2cccnc2c1O (stereo not given)	3.9	16.6	-1.3	61.0*	13.7	21.3	63.5*
COc1ccc(NC(=O)CN(C)C2CCS(=O)(=O)C2)cc1 (stereo not given)	-1.2	-17.5	-3.5	5.7	0.5	11.3	nt
SMILES	ABHD5-PLIN5 inh	CF NFkB inh	KKLEB cytotox	Peg3 prom inh-1	TRPM1 prom inh	HIF-2a block	Peg3 prom inh-2
Cc1cc(C)c2nc(NNC(=O)c3ccc(S(=O)(=O)N4CCCCC4)cc3)sc2c1	0.9	16.6	-10.4	55.4*	nt	-14.5	65.5*
Cc1ccc(S(=O)c2ccc([N+](=O)[O-])c3nonc23)cc1 (stereo not given)	13.2	-10.2	-3.8	51.3*	nt	0.0	98.5*
Cc1cc(C)n(CCc2nc(-c3ccco3)cs2)n1	10.3	11.7	-7.5	-15.2	0.8	6.6	nt
Nc1ccc(N(CCO)CCO)cc1	-14.7	6.1	-2.6	8.5	5.6	5.7	nt
Cc1cc(C(=O)CSc2nnc3ccccn23)c(C)n1-c1ccccc1	-4.1	-18.4	3.2	100.9*	77.8*	84.3*	81.4*
O=S(=O)(NC1CC(NS(=O)(=O)OCC(Cl)(Cl)Cl)C2CCCCC12)OCC(Cl)(Cl)Cl (stereo not given)	-9.6	32.4	-0.8	56.5*	10.1	-31.8	93.2*
CCC(O)(CC)C(=O)NN(C(=O)CCl)c1ccccc1	3.7	-7.0	2.0	-5.8	7.9	-0.2	nt
Cc1ccc(CN2CCN(/N=C\c3cccc([N+](=O)[O-])c3)CC2)cc1	-9.2	-11.6	0.5	-2.9	3.1	-57.9	nt
Cc1ccc(-c2nc3cc(N)ccc3o2)c(C)c1	-0.4	-9.6	9.6	-199.2	1.6	-85.3	nt
CCOC(=O)CNC(=O)CN1CCC(c2nc3ccccc3[nH]2)CC1	-0.1	6.3	3.7	4.1	10.9	6.5	nt
O=c1c(-c2nn[nH]n2)coc2ccc(Cl)cc12	-6.4	-11.1	-13.5	11.6	4.0	18.3	nt
Cc1nn(C)c(NC(=O)c2ccccc2Cl)c1Br	-0.7	1.1	-7.4	10.8	4.6	11.2	nt
O=[N+]([O-])c1cccnc1Sc1ccc(Cl)cc1	-3.1	13.6	-4.8	-4.3	6.8	-1.6	nt
CCn1cc(CN2CCC(C(=O)Nc3cccc(-c4cccc(F)c4)c3)CC2)cn1	1.4	-0.2	1.5	17.4	-5.4	7.9	nt
COC(=O)CSc1nc(-c2ccc(F)cc2)cc(C(F)(F)F)n1	1.9	-3.7	-2.3	0.4	-1.2	13.0	nt
CCN(CC)CCN1CCN(c2cncc(-c3ccc4ccccc4c3)n2)CC1	-2.1	-7.6	-11.6	70.7*	nt	-20.5	89.7*
COc1ccc(C)cc1CN1C(=O)c2ccccc2C1=O	6.5	0.5	-0.6	9.6	2.8	7.2	nt
